Data as given in PubChem BioAssay (NCATS).
Inconclusive results are not listed. A call without a number means that no potency is given here. Calls of active or inactive are those of the source. The call rests on the fitted dose curve; in most records, active means well fitted cell-killing curve with a large enough effect; inconclusive means small, poorly fitted or top-dose-only effect, or effect the other way; inactive means no such curve, though single readings can be large or run the other way.

Assay: Quantitative High-Throughput drug screen in 47 multiple myeloma cell lines against the NCATS MIPE library collection: KMS34_JCRB cell viability assay (AID 1918985); further: nearly all actives have a fitted effect of over 40% in size
Conditions: KMS34 myeloma viability, CellTiter-Glo ATP luminescence, 48 h; series mostly up to 45.8 µM
Excerpt: PI: Beverly A. Mock Ph.D.
Laboratory of Cancer Biology and Genetics,
Center for Cancer Research, National Cancer Institute,
National Institute of Health, Bethesda, Maryland
Drug resistance and disease progression are common in multiple myeloma (MM) patients, underscoring the need for new therapeutic combinations. […] We hypothesized that effective combinations would reduce MYC expression and enhance p16 activity. […] These preclinical data identify potentially useful drug combinations for evaluation in drug-resistant MM and reveal potential mechanisms of combined drug sensitivity.
Described herein is the primary MIPE qHTS used to cherrypick compounds. Validated compounds were then further tested for potential synergistic activiy.
[1] Peat TJ, Gaikwad SM, Dubois W, Gyabaah-Kessie N, Zhang S, Gorjifard S, Phyo Z, Andres M, Hughitt VK, Simpson RM, Miller MA, Girvin AT, Taylor A, Williams D, D'Antonio N, Zhang Y, Rajagopalan A, Flietner E, Wilson K, Zhang X, Shinn P, Klumpp-Thomas C, McKnight C, Itkin Z, Chen L, Kazandijian D, Zhang J, Michalowski AM, Simmons JK, Keats J, Thomas CJ, Mock BA. Drug combinations identified by high-throughput screening promote cell cycle transition and upregulate Smad pathways in myeloma. Cancer Lett. 2023 Aug 1;568:216284. doi: 10.1016/j.canlet.2023.216284. Epub 2023 Jun 24. PMID: 37356470; PMCID: PMC10408729.
SEQUENCE No. (e.g., 1, 2, 3, etc.); […] (e.g., Cells, Incubation, Reagent, etc.); VALUE and DESCRIPTION.
1; Cells; 5 uL; white, solid bottom 1536-well Greiner assay plate.
2; Compounds; 23 nL; Kalypsis pin tool (Wako USA) equipped with a 1536-well pin head to transfer to the assay plates.
3; Incubation; 48 hours; 37C incubation.
4; Reagent;5uL; CellTiter Glo (Promega).
5; Detector; 425V; Luminescence; Viewlux PerkinElmer.
NOTES (numbers refer to Sequence numbers above)
1. The cell-based screening methods employed in this study were like those previously published. Briefly, the corresponding myeloma cell lines were screened in 1,536-well plates with 500 cells, 5-uL per well for inhibition of cell viability (assessed by measuring ATP levels with CellTiterGlo).
2. NCATS MIPE 4.0 library of approved and investigational drugs were added using the Kalypsis pin tool. Wells treated with DMSO only for 100% viability and media only for 0% viability were used as controls.
3. The assay plates were covered and incubated for 48 hours in a 37C, 5% CO2 incubator with controlled humidity.
4. After 48 hours, CellTilter-GloTM luminescent substrate mix (Promega) reagent was added to the assay plate and plates we incubated for 5 min at room temperature.
5. Signal was measured as median relative luminescence units on a ViewLux (PerkinElmer) multiplate reader.
[1] Heske CM, Davis MI, Baumgart JT, Wilson K, Gormally MV, Chen L, Zhang X, Ceribelli M, Duveau DY, Guha R, Ferrer M, Arnaldez FI, Ji J, Tran HL, Zhang Y, Mendoza A, Helman LJ, Thomas CJ. Matrix Screen Identifies Synergistic Combination of PARP Inhibitors and Nicotinamide Phosphoribosyltransferase (NAMPT) Inhibitors in Ewing Sarcoma. Clin Cancer Res. 2017 Dec 1;23(23):7301-7311. doi: 10.1158/1078-0432.CCR-17-1121. Epub 2017 Sep 12. PMID: 28899971; PMCID: PMC6636827.
Potency means the concentration at half of the fitted maximal effect.

Question: With `CCCc1cc(=O)[nH]c(=S)[nH]1` as the compound, how does the Potency read?
Answer: inactive

Question: With `Cc1cc2c(s1)Nc1ccccc1N=C2N1CCN(C)CC1` as the compound, how does the Potency read?
Answer: inactive

Question: Which Potency does the source give for `C[C@H](Cc1ccc(O)c(O)c1)[C@@H](C)Cc1ccc(O)c(O)c1` here?
Answer: 16.6 µM (active)

Question: With `COc1cc(Nc2c(C#N)cnc3cc(OCCCN4CCN(C)CC4)c(OC)cc23)c(Cl)cc1Cl` as the compound, how does the Potency read?
Answer: 16.6 µM (active)

Question: Which Potency does the source give for `CN1CCC(=C2c3ccccc3CCc3sccc32)CC1` here?
Answer: inactive

Question: With `C=CCc1cc(OC)c(O)c(C(=O)NCCO)c1` as the compound, how does the Potency read?
Answer: inactive

Question: Which Potency does the source give for `CCN(CC)CCOc1ccc(Nc2ncc3cc(-c4c(Cl)cccc4Cl)c(=O)n(C)c3n2)cc1` here?
Answer: 0.166 µM (active)

Question: With `c1ccc2[nH]c(-c3cscn3)nc2c1` as the compound, how does the Potency read?
Answer: inactive

Question: With `C[C@@H](N)C1CCC(C(=O)Nc2ccncc2)CC1` (stereo not given in full) as the compound, how does the Potency read?
Answer: inactive

Question: For `Nc1cccc2c1CN(C1CCC(=O)NC1=O)C2=O` (stereo not given), which Potency is on record?
Answer: inactive

Question: For `CC1=C(C(=O)O)N2C(=O)[C@@H](NC(=O)[C@H](N)C3=CCC=CC3)[C@H]2SC1`, which Potency is on record?
Answer: inactive

Question: With `Clc1ccc2c(N3CCN(CCCN4CCN(c5ccnc6cc(Cl)ccc56)CC4)CC3)ccnc2c1` as the compound, how does the Potency read?
Answer: inactive

Question: With `Cc1c(OCC(F)(F)F)ccnc1CS(=O)c1nc2ccccc2[nH]1` (stereo not given) as the compound, how does the Potency read?
Answer: inactive

Question: For `O=C(O)c1cccnc1Nc1cccc(C(F)(F)F)c1`, which Potency is on record?
Answer: inactive

Question: With `Cc1nc(-c2ccc(OCC(C)C)c(C#N)c2)sc1C(=O)O` as the compound, how does the Potency read?
Answer: inactive

Question: Which Potency does the source give for `CN(C)[C@@H](CCOc1cccc2ccccc12)c1ccccc1` here?
Answer: 20.9 µM (active)

Question: With `c1cnc2cc3c(cc2n1)C1CNCC3C1` as the compound, how does the Potency read?
Answer: inactive

Question: With `CCN(CC)C(=S)SSC(=S)N(CC)CC` as the compound, how does the Potency read?
Answer: 0.0235 µM (active)

Question: With `CN(C)c1ccc2nc3ccc(=[N+](C)C)cc-3sc2c1` as the compound, how does the Potency read?
Answer: 0.59 µM (active)

Question: Which Potency does the source give for `Cc1nc(Nc2ncc(C(=O)Nc3c(C)cccc3Cl)s2)cc(N2CCN(CCO)CC2)n1` here?
Answer: 0.59 µM (active)

Question: With `COC(=O)N[C@H](C(=O)N[C@@H](Cc1ccccc1)[C@@H](O)CN(Cc1ccc(-c2ccccn2)cc1)NC(=O)[C@@H](NC(=O)OC)C(C)(C)C)C(C)(C)C` as the compound, how does the Potency read?
Answer: 20.9 µM (active)

Question: Which Potency does the source give for `CN1C(C(=O)Nc2ccccn2)=C(O)c2sccc2S1(=O)=O` here?
Answer: inactive

Question: Which Potency does the source give for `CCN(CCO)CCCC(C)Nc1ccnc2cc(Cl)ccc12` (stereo not given) here?
Answer: inactive

Question: For `Cn1c(NCCN(CCO)CCCc2ccc([N+](=O)[O-])cc2)cc(=O)n(C)c1=O`, which Potency is on record?
Answer: inactive

Question: With `CC(C)Oc1ccc2c(=O)c(-c3ccccc3)coc2c1` as the compound, how does the Potency read?
Answer: inactive

Question: For `CCOC(=O)C1=C[C@@H](OC(CC)CC)[C@H](NC(C)=O)[C@@H](N)C1`, which Potency is on record?
Answer: inactive

Question: Which Potency does the source give for `O=C(O)CCNC(=O)c1ccc(N=Nc2ccc(O)c(C(=O)O)c2)cc1` here?
Answer: inactive

Question: For `CC(C)[N+]1(C)[C@@H]2CC[C@H]1CC(OC(=O)C(CO)c1ccccc1)C2` (stereo not given in full), which Potency is on record?
Answer: inactive

Question: For `CN(C)C(=O)[C@H](O)[C@H](Cc1ccccc1)NC(=O)c1cc2cc(Cl)ccc2[nH]1`, which Potency is on record?
Answer: 0.935 µM (active)

Question: For `COc1c2occc2cc2ccc(=O)oc12`, which Potency is on record?
Answer: inactive

Question: With `COc1ccccc1N1CCN(CCN(C(=O)C2CCCCC2)c2ccccn2)CC1` as the compound, how does the Potency read?
Answer: inactive

Question: For `N=C(N=C(N)N)N1CCOCC1`, which Potency is on record?
Answer: inactive

Question: Which Potency does the source give for `CN(C)CCCC1(c2ccc(F)cc2)OCc2cc(C#N)ccc21` (stereo not given) here?
Answer: inactive

Question: For `CC(=O)N1CCN(c2ccc(OC[C@H]3CO[C@](Cn4ccnc4)(c4ccc(Cl)cc4Cl)O3)cc2)CC1`, which Potency is on record?
Answer: 13.2 µM (active)

Question: With `COCCCOc1ccnc(CS(=O)c2nc3ccccc3[nH]2)c1C` (stereo not given) as the compound, how does the Potency read?
Answer: inactive

Question: For `O=C(c1ccccc1)c1ccc2n1CCC2C(=O)O` (stereo not given), which Potency is on record?
Answer: inactive

Question: With `Cc1cccc(-c2[nH]ncc2-c2ccc3ncccc3n2)n1` as the compound, how does the Potency read?
Answer: inactive

Question: With `NS(=O)(=O)c1cc(C(=O)O)c(NCc2ccco2)cc1Cl` as the compound, how does the Potency read?
Answer: inactive

Question: For `O=C(O)c1cccc(-c2noc(-c3ccccc3F)n2)c1`, which Potency is on record?
Answer: inactive

Question: With `COc1ccc(C2(C#N)CCC(C(=O)O)CC2)cc1OC1CCCC1` (stereo not given) as the compound, how does the Potency read?
Answer: inactive
